DRD3 agonist – agonists of human D3 dopamine receptor. P35462. 410,000 tested, 0.58% active. D3R DiscoveRx beta-arrestin cells, luminescence, 90 min. max activation, %; in the data active = max activation above about 30%; note: 0% is about no effect
Target sequence (P35462 whole entry, looked up): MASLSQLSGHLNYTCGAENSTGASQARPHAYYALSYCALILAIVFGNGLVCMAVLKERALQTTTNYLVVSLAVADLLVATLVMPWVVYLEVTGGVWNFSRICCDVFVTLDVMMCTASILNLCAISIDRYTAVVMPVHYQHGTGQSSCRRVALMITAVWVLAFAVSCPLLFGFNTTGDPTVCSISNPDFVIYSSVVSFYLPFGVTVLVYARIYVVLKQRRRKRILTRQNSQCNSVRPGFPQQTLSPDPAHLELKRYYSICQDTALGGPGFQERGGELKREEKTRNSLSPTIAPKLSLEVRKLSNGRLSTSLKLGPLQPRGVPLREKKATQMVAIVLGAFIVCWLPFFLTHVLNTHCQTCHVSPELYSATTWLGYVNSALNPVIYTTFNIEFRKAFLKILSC
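Agonist mode: compounds and dopamine controls were applied to plated cells for 90 min at 37 degrees C after an overnight attachment at 1500 cells/well. Luminescent read-out followed 30 - 60 minutes at room temperature with DiscoveRx detection reagent.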
D1 potentiator – human D1 dopamine receptor positive modulation; HEK293 TREx D1 cells, calcium flux, dopamine EC20 potentiation; potentiation, % at 10 µM; 360,000 tested, 0.036% active; AID 504651; in the data active = potentiation above about 30%; note: 0% is about no effect
D1 antagonist – human D1 dopamine receptor antagonism | P21728 | HEK293 TREx D1 cells, calcium flux, dopamine EC80; stronger effect = lower value | activity change, negative = inhibition, % at 10 µM | 360,000 tested, 3.2% active | AID 504652; in the data active = activity change below about -30%; note: % is set by controls: 0 for no effect and ±100 for the full control effect
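Cells carrying a force-coupled, tetracycline-inducible human D1 receptor report calcium flux. Each well gets a 10 s baseline, compound with 180 s monitoring, then an EC80 dopamine stimulus with a second 180 s kinetic read.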
DRD3 antagonist – blocks the human D3 dopamine receptor; P35462; D3R cells, DiscoveRx beta-arrestin luminescence, antagonist mode; stronger effect = lower value; max response, negative = inhibition, %; 360,000 tested, 2.5% active; AID 652054; in the data active = max response below about -50%; note: % is set by controls: 0 for no effect and ±100 for the full control effect
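Cells expressing the human receptor were seeded at 1500 cells/well, incubated overnight at 37 degrees C in 5% CO2, then exposed to library compounds with dopamine controls for 90 minutes at 37 degrees C before luminescent detection.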
D1 ag – human D1 receptor agonism. AID 504660. activation, % at 2 µM. P21728. 360,000 tested, 1% active. HEK293 T-REx D1 cells, calcium flux, agonist mode; in the data active = activation above about 30%; note: 0% is about no effect
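Agonism was scored from calcium flux recorded over 180 s (1 read/s) after pintool compound addition, following a 10-cycle baseline. Cells were inducible force-coupled HEK293 TREx D1, plated overnight at 30 C and loaded with no-wash calcium dye.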
* = called active by the depositor. The list is not random: actives were taken first. Their share in the collection is about 6.1%.

For O=C(NC1CCCCC1)N1CCCC(c2nc3ccccc3[nH]2)C1 (stereo unspecified) the results were DRD3 agonist -18, D1 potentiator -4, D1 antagonist 10, DRD3 antagonist -126* and D1 ag 3.
Screening CNC(=O)COC(=O)c1[nH]c(C)c(C(C)=O)c1C returned DRD3 agonist -3, D1 potentiator -2, D1 antagonist 7, DRD3 antagonist -79* and D1 ag 3.
COCCNC(=O)C1(C)CCN(Cc2cccc(Oc3ccccc3)c2)C1 (stereo unspecified) was read as DRD3 agonist -12 and DRD3 antagonist -23.
For CCOc1cc(C)c(S(=O)(=O)Nc2ccc3cn[nH]c3c2)cc1C the results were DRD3 agonist 20, D1 potentiator 3, D1 antagonist -13, DRD3 antagonist 20 and D1 ag 33*.
`COc1ccc2nc(NC(=O)c3nc(S(=O)(=O)Cc4cccc(C)c4)ncc3Cl)sc2c1` gave DRD3 agonist -17, D1 potentiator -2, D1 antagonist -31* and D1 ag 1.
`COc1cc(CN(C(=O)c2ccc(Cl)cc2)C2CCS(=O)(=O)C2)cc(OC)c1OC` (stereo unspecified) gave DRD3 agonist -9, D1 potentiator -1, D1 antagonist 11 and D1 ag 4.
Screening Cn1c(N)c(-c2ccccc2)c2ccc([N+](=O)[O-])cc2c1=O returned DRD3 agonist -9, D1 potentiator 1, D1 antagonist -17, DRD3 antagonist -23 and D1 ag 242*.
`Oc1c(CN2CCc3ccccc3C2)cc(Cl)c2cccnc12` gave DRD3 agonist -25, D1 antagonist 10, DRD3 antagonist -139* and D1 ag 1.
Screening CCC(=O)N1CCc2cc(CNS(=O)(=O)c3cc(OC)ccc3OC)ccc21 returned DRD3 agonist -2, D1 potentiator -6, D1 antagonist 3 and D1 ag 0.
CCSc1oc(-c2cccs2)nc1S(=O)(=O)c1ccc(Br)cc1 was read as DRD3 agonist 7, D1 potentiator 0, D1 antagonist -4 and D1 ag 10.
OCC1(CO)COC(C(Cl)(Cl)Cl)OC1 was read as DRD3 agonist -19.
For CCOC(=O)c1cccc(NC(=O)c2ncoc2-c2ccco2)c1 the results were DRD3 agonist -4, D1 potentiator -1, D1 antagonist -39* and D1 ag 16.
For COc1cc(C(=O)NCCSc2c(C)[nH]c3ccccc23)cc(OC)c1OC the results were DRD3 agonist 5, D1 potentiator 1, D1 antagonist -4 and D1 ag 2.
CCCn1nc(NC(=O)c2cccc(Cl)c2)c2cc3cccc(C)c3nc21 was read as DRD3 agonist 2, D1 potentiator 0, D1 antagonist -9 and D1 ag 1.
Screening CCOC(=O)c1ccc(NC(=O)CCc2nc(-c3ccc(Cl)cc3)no2)cc1 returned DRD3 agonist 2, D1 potentiator -4, D1 antagonist -19, DRD3 antagonist 15 and D1 ag 20.
`Cc1ccc(-n2nc3c(=O)n(CC(=O)NC(C)C)nc(C)c3c2C)cc1` gave DRD3 agonist 2, D1 potentiator -2, D1 antagonist -35* and D1 ag 1.
For O=C1OC2(CCCCC2)CC2=C1C1O[C@](c3ccsc3)(Cc3c1ccc1ccccc31)O2 the results were D1 potentiator 0, D1 antagonist -3 and D1 ag 6.
For Cc1ccc(S(=O)(=O)N(Cc2ccc(F)cc2)Cc2ccco2)cc1 the results were DRD3 agonist -23, D1 potentiator -10, D1 antagonist -33*, DRD3 antagonist 0 and D1 ag 8.
Cn1nc(C(=O)Nc2ccc(F)c(Cl)c2)c2c1-c1ccccc1S(=O)(=O)C2 was read as DRD3 agonist -5, D1 potentiator 1, D1 antagonist 21 and D1 ag 0.
`O=S(=O)(c1ccc2c(c1)OCCO2)N1CCN(S(=O)(=O)c2cc(F)c(Br)cc2F)CC1` gave D1 potentiator 3, D1 antagonist 1 and D1 ag 1.
CCc1ccc(NC(=O)CN(c2ccc(Cl)cc2)S(=O)(=O)c2ccsc2C(=O)OC)cc1 was read as DRD3 agonist -10, D1 potentiator 0, D1 antagonist -15 and D1 ag 8.

Compound activity: PubChem BioAssay, National Center for Advancing Translational Sciences (NCATS)
